Test in all cases: DAPPL (digital affinity profiling via proximity ligation, sequencing); 10 mM Tris-HCl pH 7.5, 50 mM NaCl, 1 mM DTT, 4% glycerol, room temperature, 30 min; GST-TFs on glutathione beads, 16-mer random dsDNA library, 0.1% formaldehyde crosslink after washing; high values mean tight binding
Common to all, as to conditions: protein: recombinant; tags: N-terminal GST; dsDNA, one strand shown

The target in one assay is T1, FLI1 (Homo sapiens, UniProt Q01543 1-452).
T1 sequence: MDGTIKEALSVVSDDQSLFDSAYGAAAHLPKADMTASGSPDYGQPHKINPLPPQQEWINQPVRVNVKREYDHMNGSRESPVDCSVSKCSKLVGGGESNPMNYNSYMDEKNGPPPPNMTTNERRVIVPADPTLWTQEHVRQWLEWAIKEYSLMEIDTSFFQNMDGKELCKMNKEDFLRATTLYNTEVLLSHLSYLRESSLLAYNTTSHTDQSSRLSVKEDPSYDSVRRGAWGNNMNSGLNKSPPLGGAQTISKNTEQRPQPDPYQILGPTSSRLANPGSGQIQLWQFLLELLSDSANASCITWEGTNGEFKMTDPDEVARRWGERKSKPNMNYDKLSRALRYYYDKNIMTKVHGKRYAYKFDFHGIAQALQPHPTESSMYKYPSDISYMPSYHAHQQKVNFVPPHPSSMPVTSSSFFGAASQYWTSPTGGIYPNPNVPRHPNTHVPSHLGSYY
The method, boiled down:
(§1)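 After expression in yeast as GST fusions, human transcription factors were bound to glutathione beads, DNA-barcoded and mixed with a tag-only sample. The pools were incubated with 200 nmole of a 16-mer random double-stranded DNA library in Tris/NaCl/DTT/glycerol buffer (30 min, room temperature), washed and crosslinked with 0.1% formaldehyde. Proximity ligation with BsaI/T4 ligase ran for 1 h at 37 °C, before PCR amplification and sequencing on an Illumina NextSeq500. Binding signal is a hexamer's read frequency for a factor divided by its frequency for the tag-only sample.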

In a further assay the target is T2, ELK1 (Homo sapiens, UniProt P19419 1-428).
T2 sequence: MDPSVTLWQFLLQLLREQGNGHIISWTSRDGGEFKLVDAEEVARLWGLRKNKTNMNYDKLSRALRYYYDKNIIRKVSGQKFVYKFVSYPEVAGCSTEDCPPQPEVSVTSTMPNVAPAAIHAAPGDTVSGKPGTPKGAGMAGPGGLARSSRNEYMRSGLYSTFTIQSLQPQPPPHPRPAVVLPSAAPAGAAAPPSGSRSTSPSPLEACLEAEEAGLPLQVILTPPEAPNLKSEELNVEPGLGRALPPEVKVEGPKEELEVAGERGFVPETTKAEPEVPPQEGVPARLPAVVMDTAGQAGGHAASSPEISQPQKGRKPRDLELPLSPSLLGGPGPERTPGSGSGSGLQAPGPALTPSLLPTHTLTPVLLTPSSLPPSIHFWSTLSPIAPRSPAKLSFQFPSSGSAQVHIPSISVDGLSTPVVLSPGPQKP
The method, boiled down:
as §1

A further assay has as its target T3, GABPA (Homo sapiens, UniProt Q06546 1-454).
T3 sequence: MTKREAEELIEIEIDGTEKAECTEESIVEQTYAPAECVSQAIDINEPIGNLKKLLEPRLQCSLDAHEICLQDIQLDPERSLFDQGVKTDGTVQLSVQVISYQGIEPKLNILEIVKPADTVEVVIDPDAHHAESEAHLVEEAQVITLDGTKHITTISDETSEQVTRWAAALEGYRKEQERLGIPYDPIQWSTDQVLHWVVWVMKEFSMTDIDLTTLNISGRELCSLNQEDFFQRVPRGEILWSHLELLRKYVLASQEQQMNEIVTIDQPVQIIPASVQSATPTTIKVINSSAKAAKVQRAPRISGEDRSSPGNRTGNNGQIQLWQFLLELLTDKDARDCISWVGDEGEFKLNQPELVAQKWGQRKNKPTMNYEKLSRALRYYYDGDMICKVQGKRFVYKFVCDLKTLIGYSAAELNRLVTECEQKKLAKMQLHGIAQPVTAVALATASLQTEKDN
The method, boiled down: as §1

The target in a further assay is T4, ERG (Homo sapiens, UniProt P11308 1-479).
T4 sequence: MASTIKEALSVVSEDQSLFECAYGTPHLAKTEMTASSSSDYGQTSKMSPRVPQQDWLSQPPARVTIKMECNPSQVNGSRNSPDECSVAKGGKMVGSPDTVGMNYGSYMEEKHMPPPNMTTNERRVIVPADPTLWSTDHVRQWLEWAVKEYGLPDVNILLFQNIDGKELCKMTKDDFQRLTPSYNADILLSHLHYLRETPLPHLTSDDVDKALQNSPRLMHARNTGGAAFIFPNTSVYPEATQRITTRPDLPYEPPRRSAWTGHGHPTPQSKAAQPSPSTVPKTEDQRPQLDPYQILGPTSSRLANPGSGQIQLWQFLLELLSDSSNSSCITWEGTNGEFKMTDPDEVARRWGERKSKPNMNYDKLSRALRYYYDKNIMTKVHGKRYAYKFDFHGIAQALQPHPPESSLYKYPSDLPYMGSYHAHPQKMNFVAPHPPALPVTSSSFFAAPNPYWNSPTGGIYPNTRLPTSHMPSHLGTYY
In short, it runs like this:
as §1

In a further assay the target is ELF1 (Homo sapiens, UniProt P32519 1-619). In short, it runs like this: as §1
The target in the next assay is T5, EHF (Homo sapiens, UniProt Q9NZC4 1-300).
T5 sequence: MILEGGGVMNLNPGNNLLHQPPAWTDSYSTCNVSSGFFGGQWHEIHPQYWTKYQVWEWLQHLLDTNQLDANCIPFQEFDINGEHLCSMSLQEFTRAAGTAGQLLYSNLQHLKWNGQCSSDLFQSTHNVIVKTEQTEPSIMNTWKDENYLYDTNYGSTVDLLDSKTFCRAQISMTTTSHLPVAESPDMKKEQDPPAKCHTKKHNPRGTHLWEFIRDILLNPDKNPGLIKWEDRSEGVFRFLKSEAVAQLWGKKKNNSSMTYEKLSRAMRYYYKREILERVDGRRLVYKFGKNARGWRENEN
The method, boiled down: as §1

For a further assay, the target named is SPI1 (Homo sapiens, UniProt P17947 1-270). In short, it runs like this: as §1
In the next assay the target is SPIB (Homo sapiens, UniProt Q01892 1-262). The method, boiled down:
as §1

The target of another assay is T6, ELK3 (Homo sapiens, UniProt P41970 1-407).
T6 sequence: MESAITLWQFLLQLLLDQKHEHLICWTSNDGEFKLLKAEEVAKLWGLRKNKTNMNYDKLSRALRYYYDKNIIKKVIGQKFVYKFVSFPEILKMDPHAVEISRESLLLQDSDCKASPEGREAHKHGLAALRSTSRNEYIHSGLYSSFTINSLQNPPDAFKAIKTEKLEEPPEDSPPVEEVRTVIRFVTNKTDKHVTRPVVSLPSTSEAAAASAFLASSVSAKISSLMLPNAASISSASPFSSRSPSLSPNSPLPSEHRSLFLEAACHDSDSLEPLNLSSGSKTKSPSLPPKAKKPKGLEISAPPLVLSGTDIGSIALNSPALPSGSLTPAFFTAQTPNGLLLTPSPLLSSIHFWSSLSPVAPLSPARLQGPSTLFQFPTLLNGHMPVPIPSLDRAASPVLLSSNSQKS
In short, it runs like this: as §1

A further assay has as its target T7, FEV (Homo sapiens, UniProt Q99581 1-238).
T7 sequence: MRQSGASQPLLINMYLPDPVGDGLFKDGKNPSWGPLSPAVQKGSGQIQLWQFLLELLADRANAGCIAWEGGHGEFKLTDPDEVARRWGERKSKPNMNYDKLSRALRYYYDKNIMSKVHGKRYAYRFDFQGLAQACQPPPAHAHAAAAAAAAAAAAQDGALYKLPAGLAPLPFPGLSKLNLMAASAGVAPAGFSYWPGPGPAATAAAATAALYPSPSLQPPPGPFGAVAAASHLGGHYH
The method, boiled down:
as §1

In another assay the target is ETV5 (Homo sapiens, UniProt P41161 1-510). The method, boiled down: as §1
In a further assay the target is T8, SPIC (Homo sapiens, UniProt Q8N5J4 1-248).
T8 sequence: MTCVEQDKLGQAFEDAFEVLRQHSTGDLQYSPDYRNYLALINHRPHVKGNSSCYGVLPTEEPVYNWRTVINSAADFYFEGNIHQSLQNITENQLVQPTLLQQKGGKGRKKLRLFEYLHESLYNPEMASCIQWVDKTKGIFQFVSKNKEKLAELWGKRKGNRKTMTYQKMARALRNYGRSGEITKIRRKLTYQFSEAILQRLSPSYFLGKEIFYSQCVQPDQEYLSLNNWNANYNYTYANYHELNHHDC
The method, boiled down: as §1

The target of the next assay is ELF4 (Homo sapiens, UniProt Q99607 1-663). In short, it runs like this: as §1
For a further assay, the target named is ETV1 (Homo sapiens, UniProt P50549 1-477). In short, it runs like this:
as §1

In a further assay the target is T9, ERF (Homo sapiens, UniProt P50548 1-548).
T9 sequence: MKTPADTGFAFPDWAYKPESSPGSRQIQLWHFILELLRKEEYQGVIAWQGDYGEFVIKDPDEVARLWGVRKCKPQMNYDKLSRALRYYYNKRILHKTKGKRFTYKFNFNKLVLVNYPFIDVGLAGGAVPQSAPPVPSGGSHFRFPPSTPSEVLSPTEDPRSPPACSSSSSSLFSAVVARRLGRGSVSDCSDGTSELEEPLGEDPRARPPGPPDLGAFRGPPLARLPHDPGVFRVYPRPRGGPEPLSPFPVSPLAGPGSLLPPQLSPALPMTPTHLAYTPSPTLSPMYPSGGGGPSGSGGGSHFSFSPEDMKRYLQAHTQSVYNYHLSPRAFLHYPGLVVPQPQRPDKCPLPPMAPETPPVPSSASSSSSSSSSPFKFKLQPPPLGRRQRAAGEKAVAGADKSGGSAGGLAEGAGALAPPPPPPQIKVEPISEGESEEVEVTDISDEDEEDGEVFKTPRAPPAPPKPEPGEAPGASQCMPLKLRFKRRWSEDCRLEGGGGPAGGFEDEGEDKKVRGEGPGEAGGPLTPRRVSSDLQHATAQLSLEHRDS
The method, boiled down:
as §1

Another assay has as its target T10, ETV3L (Homo sapiens, UniProt Q6ZN32 1-361).
T10 sequence: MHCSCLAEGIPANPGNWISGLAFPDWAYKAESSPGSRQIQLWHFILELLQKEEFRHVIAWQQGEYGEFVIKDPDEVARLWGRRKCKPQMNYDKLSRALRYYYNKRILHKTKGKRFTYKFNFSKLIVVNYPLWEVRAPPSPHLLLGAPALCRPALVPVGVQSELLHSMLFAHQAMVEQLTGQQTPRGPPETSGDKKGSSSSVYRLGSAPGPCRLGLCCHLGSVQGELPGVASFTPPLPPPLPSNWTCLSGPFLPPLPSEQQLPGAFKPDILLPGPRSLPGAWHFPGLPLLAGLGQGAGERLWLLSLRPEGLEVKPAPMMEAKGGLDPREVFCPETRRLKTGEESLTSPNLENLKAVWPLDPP
In short, it runs like this: as §1

Another assay has as its target T11, ETS2 (Homo sapiens, UniProt P15036 1-469).
T11 sequence: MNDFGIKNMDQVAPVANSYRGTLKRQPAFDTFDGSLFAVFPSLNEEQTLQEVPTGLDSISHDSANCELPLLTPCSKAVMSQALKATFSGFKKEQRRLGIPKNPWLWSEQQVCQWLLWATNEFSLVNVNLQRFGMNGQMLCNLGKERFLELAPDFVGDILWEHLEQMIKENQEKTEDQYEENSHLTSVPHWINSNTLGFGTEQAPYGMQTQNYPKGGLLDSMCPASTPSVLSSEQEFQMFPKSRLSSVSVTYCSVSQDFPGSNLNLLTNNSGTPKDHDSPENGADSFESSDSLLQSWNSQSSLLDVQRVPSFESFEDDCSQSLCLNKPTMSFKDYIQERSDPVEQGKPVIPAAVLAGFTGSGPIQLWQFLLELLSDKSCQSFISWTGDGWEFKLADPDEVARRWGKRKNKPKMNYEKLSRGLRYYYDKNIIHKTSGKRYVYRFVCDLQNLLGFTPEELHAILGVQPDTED
The method, boiled down: as §1

The target in another assay is T12, ELF5 (Homo sapiens, UniProt Q9UKW6-2 1-255).
T12 sequence: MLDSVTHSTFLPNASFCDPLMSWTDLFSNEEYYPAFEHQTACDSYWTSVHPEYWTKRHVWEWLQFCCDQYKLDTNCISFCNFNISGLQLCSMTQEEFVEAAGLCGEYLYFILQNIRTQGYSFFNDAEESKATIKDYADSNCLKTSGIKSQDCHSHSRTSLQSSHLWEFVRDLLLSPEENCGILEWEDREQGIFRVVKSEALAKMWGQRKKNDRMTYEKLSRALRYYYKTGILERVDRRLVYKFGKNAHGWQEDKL
The method, boiled down: as §1

A further assay has as its target T13, ETV3 (Homo sapiens, UniProt P41162-2 1-143).
T13 sequence: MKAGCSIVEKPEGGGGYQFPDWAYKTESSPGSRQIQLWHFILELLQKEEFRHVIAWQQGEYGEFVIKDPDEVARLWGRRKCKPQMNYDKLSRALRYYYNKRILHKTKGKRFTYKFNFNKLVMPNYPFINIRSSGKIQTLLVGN
The method, boiled down:
as §1

Another assay addresses ETV6 (Homo sapiens, UniProt P41212 1-452). In short, it runs like this: as §1

Sequence of ETV1 (P50549 whole entry): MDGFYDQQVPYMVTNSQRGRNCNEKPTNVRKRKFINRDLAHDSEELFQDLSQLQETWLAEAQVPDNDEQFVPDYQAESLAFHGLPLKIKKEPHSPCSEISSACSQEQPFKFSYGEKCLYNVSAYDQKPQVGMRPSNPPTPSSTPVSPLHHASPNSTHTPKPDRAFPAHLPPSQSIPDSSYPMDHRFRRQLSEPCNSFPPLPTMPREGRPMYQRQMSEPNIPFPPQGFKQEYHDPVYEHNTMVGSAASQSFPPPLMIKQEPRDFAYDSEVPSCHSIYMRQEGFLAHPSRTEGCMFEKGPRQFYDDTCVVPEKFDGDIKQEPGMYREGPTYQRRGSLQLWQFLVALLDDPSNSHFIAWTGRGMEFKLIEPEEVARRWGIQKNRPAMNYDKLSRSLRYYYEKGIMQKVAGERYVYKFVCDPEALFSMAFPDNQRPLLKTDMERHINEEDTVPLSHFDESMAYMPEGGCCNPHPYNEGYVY
Sequence of SPIB (Q01892 whole entry): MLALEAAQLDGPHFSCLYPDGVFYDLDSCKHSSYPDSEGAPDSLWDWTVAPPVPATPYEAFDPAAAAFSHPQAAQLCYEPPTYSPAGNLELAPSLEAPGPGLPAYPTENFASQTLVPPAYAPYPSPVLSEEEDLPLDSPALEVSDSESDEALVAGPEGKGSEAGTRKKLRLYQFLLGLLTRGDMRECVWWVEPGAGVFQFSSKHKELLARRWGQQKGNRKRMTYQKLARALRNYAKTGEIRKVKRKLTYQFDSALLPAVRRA
Sequence of ETV5 (P41161 whole entry): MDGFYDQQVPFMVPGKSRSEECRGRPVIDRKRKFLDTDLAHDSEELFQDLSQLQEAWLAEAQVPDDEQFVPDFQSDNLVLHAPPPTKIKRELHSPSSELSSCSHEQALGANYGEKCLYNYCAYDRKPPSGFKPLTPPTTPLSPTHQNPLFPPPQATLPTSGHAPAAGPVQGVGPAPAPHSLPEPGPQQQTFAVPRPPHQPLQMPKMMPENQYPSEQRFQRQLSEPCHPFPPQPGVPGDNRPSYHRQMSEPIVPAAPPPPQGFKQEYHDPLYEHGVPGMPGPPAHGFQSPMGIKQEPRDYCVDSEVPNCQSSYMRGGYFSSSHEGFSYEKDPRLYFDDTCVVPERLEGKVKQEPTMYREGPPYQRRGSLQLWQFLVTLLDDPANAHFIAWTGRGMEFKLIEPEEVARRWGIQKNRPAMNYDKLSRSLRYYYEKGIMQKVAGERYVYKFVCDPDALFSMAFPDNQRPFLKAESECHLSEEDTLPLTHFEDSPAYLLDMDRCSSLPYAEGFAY
Sequence of ELF4 (Q99607 whole entry): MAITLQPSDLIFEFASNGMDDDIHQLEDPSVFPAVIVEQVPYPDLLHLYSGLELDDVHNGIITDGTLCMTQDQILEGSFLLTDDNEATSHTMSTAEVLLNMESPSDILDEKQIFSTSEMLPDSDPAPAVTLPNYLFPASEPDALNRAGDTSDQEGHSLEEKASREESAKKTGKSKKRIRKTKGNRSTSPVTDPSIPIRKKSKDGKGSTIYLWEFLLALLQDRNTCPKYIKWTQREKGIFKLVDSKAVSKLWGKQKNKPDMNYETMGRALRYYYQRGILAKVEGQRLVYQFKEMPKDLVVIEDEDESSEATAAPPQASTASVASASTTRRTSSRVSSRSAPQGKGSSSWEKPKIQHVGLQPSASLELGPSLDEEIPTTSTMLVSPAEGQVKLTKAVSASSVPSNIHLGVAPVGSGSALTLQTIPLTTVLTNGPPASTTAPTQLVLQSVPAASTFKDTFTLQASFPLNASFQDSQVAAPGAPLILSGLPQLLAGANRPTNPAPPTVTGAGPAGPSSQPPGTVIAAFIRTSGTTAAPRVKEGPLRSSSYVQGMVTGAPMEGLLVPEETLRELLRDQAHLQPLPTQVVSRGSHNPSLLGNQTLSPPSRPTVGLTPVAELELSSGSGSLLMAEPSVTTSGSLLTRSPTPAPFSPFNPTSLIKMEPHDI
Sequence of ETV6 (P41212 whole entry): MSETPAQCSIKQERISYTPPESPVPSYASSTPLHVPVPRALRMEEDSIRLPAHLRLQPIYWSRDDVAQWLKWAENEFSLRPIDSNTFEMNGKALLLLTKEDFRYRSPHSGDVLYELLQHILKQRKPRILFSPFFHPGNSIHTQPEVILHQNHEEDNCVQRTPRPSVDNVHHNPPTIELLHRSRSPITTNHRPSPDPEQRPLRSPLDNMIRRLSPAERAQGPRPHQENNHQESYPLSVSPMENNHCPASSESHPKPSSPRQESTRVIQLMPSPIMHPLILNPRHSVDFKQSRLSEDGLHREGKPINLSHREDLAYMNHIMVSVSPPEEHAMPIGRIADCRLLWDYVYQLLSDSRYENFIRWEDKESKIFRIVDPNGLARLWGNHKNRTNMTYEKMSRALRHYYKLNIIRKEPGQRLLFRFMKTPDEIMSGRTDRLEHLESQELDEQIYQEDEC
Sequence of ELF1 (P32519 whole entry): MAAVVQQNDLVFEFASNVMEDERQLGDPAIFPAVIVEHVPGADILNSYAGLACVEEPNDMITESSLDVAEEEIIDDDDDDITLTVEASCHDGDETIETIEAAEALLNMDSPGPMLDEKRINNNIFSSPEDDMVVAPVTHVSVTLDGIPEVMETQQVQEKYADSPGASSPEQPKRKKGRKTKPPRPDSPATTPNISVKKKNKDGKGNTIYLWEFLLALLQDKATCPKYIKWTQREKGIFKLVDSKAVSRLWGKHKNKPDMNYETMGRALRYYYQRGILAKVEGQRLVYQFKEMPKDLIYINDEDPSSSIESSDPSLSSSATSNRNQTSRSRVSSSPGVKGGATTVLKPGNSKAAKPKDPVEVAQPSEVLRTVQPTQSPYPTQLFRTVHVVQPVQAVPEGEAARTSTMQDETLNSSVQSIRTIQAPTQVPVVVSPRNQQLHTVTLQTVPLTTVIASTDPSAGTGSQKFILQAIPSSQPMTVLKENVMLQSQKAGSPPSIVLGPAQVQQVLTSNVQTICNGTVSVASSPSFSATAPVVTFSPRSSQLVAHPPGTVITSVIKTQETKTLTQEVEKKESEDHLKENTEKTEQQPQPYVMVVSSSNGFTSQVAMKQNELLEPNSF

In the case of AACTGA, the binding signal is 1.07 fold enrichment (6-mer frequency, TF over GST control) with FLI1; 1.08 fold enrichment (6-mer frequency, TF over GST control) with ELK1; 1.08 fold enrichment (6-mer frequency, TF over GST control) with GABPA; 1.11 fold enrichment (6-mer frequency, TF over GST control) with ERG; 1.13 fold enrichment (6-mer frequency, TF over GST control) with ELF1; 1.1 fold enrichment (6-mer frequency, TF over GST control) with EHF. The binding signal was 1.13 fold enrichment (6-mer frequency, TF over GST control) with SPI1; 1.15 fold enrichment (6-mer frequency, TF over GST control) with SPIB; 1.06 fold enrichment (6-mer frequency, TF over GST control) with ELK3; 1.15 fold enrichment (6-mer frequency, TF over GST control) in the assay with FEV; 1.11 fold enrichment (6-mer frequency, TF over GST control) in the assay with ETV5; 1.37 fold enrichment (6-mer frequency, TF over GST control) with SPIC. The binding signal was 1.05 fold enrichment (6-mer frequency, TF over GST control) with ELF4; 1.16 fold enrichment (6-mer frequency, TF over GST control) in the assay with ETV1; 1.08 fold enrichment (6-mer frequency, TF over GST control) with ERF; 1.09 fold enrichment (6-mer frequency, TF over GST control) with ETV3L; 1.16 fold enrichment (6-mer frequency, TF over GST control) in the assay with ETS2; 1.01 fold enrichment (6-mer frequency, TF over GST control) with ELF5. The binding signal with ETV3 is 1.06 fold enrichment (6-mer frequency, TF over GST control); in the assay with ETV6, 1.1 fold enrichment (6-mer frequency, TF over GST control).
